Common to all, as to assay: NCI-60 one-dose screen, 48 h (100 = growth as untreated, 0 = no growth, -100 = all killed)
For one test, the system named is NCI-H226 lung. The following applies: 10 µM.
A further test relates to HOP-62 NSCLC. The conditions noted are these: 10 µM.
The next test has as its system NCI-H460 lung. The following applies: 10 µM.
Another test deals with A549/ATCC NSCLC. The conditions noted are these: 10 µM.
A further test relates to DU-145 prostate. The conditions noted are these: 10 µM.
A further test relates to SF-268 CNS. The conditions noted are these: 10 µM.
For a further test, the system named is SF-295 CNS. The following applies: 10 µM.
A further test concerns SF-539 CNS. The conditions noted are these: 10 µM.
The test system of a further test is UACC-257 melanoma. The following applies: 10 µM.
A further test has as its system M14 melanoma. The conditions noted are these: 10 µM.
The next test has as its system HCT-15 colon. The following applies: 10 µM.
The next test relates to HT29 colon. The conditions noted are these: 10 µM.
The subject of a further test is SNB-75 CNS. The following applies: 10 µM.
The subject of the next test is SNB-19 CNS. The following applies: 10 µM.
The next test concerns U251 CNS. The following applies: 10 µM.
Another test has as its system SK-MEL-5 melanoma. The following applies: 10 µM.
The subject of another test is UACC-62 melanoma. The conditions noted are these: 10 µM.
The next test has as its system SK-MEL-28 melanoma. The conditions noted are these: 10 µM.
The next test deals with SK-MEL-2 melanoma. The following applies: 10 µM.
The test system of another test is HL-60(TB) leukemia. The conditions noted are these: 10 µM unless noted.

This is part of a sample that, as a whole, favours compounds with a hit. Of some 83,000 tested, about 20% had one in any assay.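 Assay: single dose, 48 h. Readout: percent growth (0 = no net growth; negative = cell death). Active: <10.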 Values without a mark were called inactive. The source made the active and inactive calls.

Regarding `CC(=O)Oc1ccccc1C(=O)[Se]C(=NC(C)C)NC(C)C`, the growth in the test with NCI-H226 lung was -67.2% (active); in the test with HOP-62 NSCLC, -70.9% (active); in the test on NCI-H460 lung, -70.2% (active); in the test on A549/ATCC NSCLC, -3.31% (active); in the test with DU-145 prostate, -92.6% (active); in the test on SF-268 CNS, -30.9% (active). For the same compound, the growth in the test with SF-295 CNS is -79% (active); in the test with SF-539 CNS, -98% (active); with UACC-257 melanoma, -95.1% (active); with M14 melanoma, -92.7% (active); in the test on HCT-15 colon, -45.6% (active); with HT29 colon, -57% (active). Also, the growth with SNB-75 CNS is -94.6% (active); in the test on SNB-19 CNS it was -88.5% (active); in the test on U251 CNS it was -87.8% (active); with SK-MEL-5 melanoma, -84.4% (active); in the test on UACC-62 melanoma, -44.2% (active); in the test on SK-MEL-28 melanoma, -85.5% (active). Besides, the growth was -79.4% (active) with SK-MEL-2 melanoma and -41.3% (active) in the test on HL-60(TB) leukemia.
For the compound `COCCOCCOCCOc1ccc(-n2cc(-c3ccc(O[C@H]4O[C@@H]5OC6(C)CC[C@H]7[C@H](C)CC[C@@H]([C@H]4C)[C@@]57OO6)cc3)nn2)cc1`, the growth in the test on NCI-H226 lung was 79.7%; in the test on HOP-62 NSCLC, 73.6%; with NCI-H460 lung, 70.6%; in the test on A549/ATCC NSCLC, 60.1%; in the test with DU-145 prostate, 42.6%; with SF-268 CNS, 59%. In addition, the growth in the test on SF-295 CNS is 40.4%; with SF-539 CNS it was 47.6%; in the test with UACC-257 melanoma, 39.7%; in the test on M14 melanoma, 32%; with HCT-15 colon, 12.7%; in the test with HT29 colon, 48.1%. Further, the growth with SNB-75 CNS was 66.5%; in the test with SNB-19 CNS, 64%; in the test on U251 CNS, 73%; in the test on SK-MEL-5 melanoma, -24.4% (active); in the test with UACC-62 melanoma it was 37.3%; in the test on SK-MEL-28 melanoma, 44.6%. The values for the growth in the test with SK-MEL-2 melanoma and with HL-60(TB) leukemia were 16.8% and 10.1%, respectively.
As for `O=C(/C=C/c1ccco1)c1nc2ccccc2n1Cc1ccc(F)cc1`, the growth in the test on NCI-H226 lung was 77.9%; in the test with HOP-62 NSCLC, 87.6%; in the test on NCI-H460 lung, 70.9%; in the test on A549/ATCC NSCLC it was 62.2%; with DU-145 prostate, 56.6%; in the test with SF-268 CNS, 63.4%. For the same compound, the growth in the test on SF-295 CNS is 76%; with SF-539 CNS it was 64.6%; in the test on UACC-257 melanoma, 62.7%; in the test on M14 melanoma it was 88.2%; with HCT-15 colon, 32.3%; with HT29 colon, 68%. Moreover, the growth in the test on SNB-75 CNS is 28.7%; in the test with SNB-19 CNS, 77.7%; in the test with U251 CNS, 40.9%; in the test on SK-MEL-5 melanoma, 86.5%; with UACC-62 melanoma it was 45.4%; in the test with SK-MEL-28 melanoma it was 81.8%. Besides, the growth is 69.9% in the test with SK-MEL-2 melanoma and 15.8% in the test with HL-60(TB) leukemia.
In the case of `CC[C@]12C=CCN3CC[C@@]4(c5ccc(OC)cc5N(C)[C@H]4[C@@](O)(C(=O)OC)[C@@H]1OC(=O)CCCC[P+](c1ccc(C)cc1)(c1ccc(C)cc1)c1ccc(C)cc1)[C@@H]32`, the growth in the test on NCI-H226 lung was -78.6% (active); with HOP-62 NSCLC, -84% (active); in the test on NCI-H460 lung, -86.6% (active); in the test with A549/ATCC NSCLC, -92.2% (active); in the test on DU-145 prostate it was -84.5% (active); in the test with SF-268 CNS, -61.1% (active). Also, the growth in the test with SF-295 CNS was -91.8% (active); with SF-539 CNS, -98.7% (active); in the test on UACC-257 melanoma, -95% (active); with M14 melanoma, -88.3% (active); in the test with HCT-15 colon it was -90.1% (active); with HT29 colon, -81.8% (active). The growth with SNB-75 CNS was -87.6% (active); in the test on SNB-19 CNS, -96.5% (active); with U251 CNS, -93.6% (active); in the test with SK-MEL-5 melanoma it was -98.5% (active); in the test on UACC-62 melanoma it was -97.4% (active); with SK-MEL-28 melanoma, -97.8% (active). The growth in the test with SK-MEL-2 melanoma was -87.3% (active); in the test with HL-60(TB) leukemia, -42.2% (active).
Turning to `COC(=O)C[C@](O)(CCC(C)C)C(=O)O[C@H]1C(OC)=C[C@@]23CCCN2CCc2cc4c(cc2[C@@H]13)OCO4`, the growth with NCI-H226 lung was -20.4% (active); in the test with HOP-62 NSCLC it was 4.64% (active); with NCI-H460 lung it was -26.2% (active); in the test on A549/ATCC NSCLC, -20.5% (active); with DU-145 prostate it was -24.1% (active); in the test with SF-268 CNS it was -21.7% (active). In addition, the growth in the test with SF-295 CNS is -23.6% (active); in the test with SF-539 CNS, -51.4% (active); in the test with UACC-257 melanoma it was -30.9% (active); in the test with M14 melanoma it was -76.4% (active); in the test on HCT-15 colon, -29.7% (active); in the test on HT29 colon it was -47.5% (active). Moreover, the growth in the test on SNB-75 CNS is -48.8% (active); in the test on SNB-19 CNS it was -28.3% (active); in the test with U251 CNS it was -25.2% (active); in the test with SK-MEL-5 melanoma, -70.4% (active); in the test with UACC-62 melanoma, -25.2% (active); in the test with SK-MEL-28 melanoma, -32.9% (active). Moreover, the growth with SK-MEL-2 melanoma was -46.4% (active); in the test on HL-60(TB) leukemia, -38.5% (active).
For the compound `CC1=C(C=O)C2=C(C)C3(CC3)[C@@](C)(O)C(=O)C2=C1`, the growth in the test with NCI-H226 lung was 45.9%; in the test with HOP-62 NSCLC it was 37.5%; in the test with NCI-H460 lung, 2.24% (active); in the test with A549/ATCC NSCLC, 17.8%; in the test on DU-145 prostate it was 8.41% (active); with SF-268 CNS it was 36.2%. Also, the growth is 70.5% in the test with SF-295 CNS; -47.8% (active) with SF-539 CNS; 73.8% in the test with UACC-257 melanoma; 13.6% in the test on M14 melanoma; -29.3% (active) in the test with HCT-15 colon; 15.8% in the test with HT29 colon. Also, the growth is 16.5% with SNB-75 CNS; 54.5% with SNB-19 CNS; -43.9% (active) in the test on U251 CNS; -91.5% (active) in the test with SK-MEL-5 melanoma; 49.3% in the test with UACC-62 melanoma; 23.3% in the test on SK-MEL-28 melanoma. For the same compound, the growth in the test on SK-MEL-2 melanoma was 8.32% (active).
`O=C(/C=C/c1cccc(Br)c1)c1nc2ccccc2n1Cc1ccc(Br)cc1`: the growth is -67.7% (active) in the test with NCI-H226 lung; -42% (active) in the test with HOP-62 NSCLC; -40.3% (active) in the test with NCI-H460 lung; 28% in the test on A549/ATCC NSCLC; 4.37% (active) in the test with DU-145 prostate; 26.8% in the test on SF-268 CNS. Also, the growth in the test with SF-295 CNS is -19.7% (active); in the test on SF-539 CNS it was -66% (active); in the test on UACC-257 melanoma, 6.73% (active); with M14 melanoma, -31.7% (active); in the test on HCT-15 colon, -78% (active); with HT29 colon it was -49% (active). Moreover, the growth with SNB-75 CNS is 59.7%; with SNB-19 CNS it was -67% (active); with U251 CNS it was -83.3% (active); with SK-MEL-5 melanoma, -26.4% (active); with UACC-62 melanoma, -82.5% (active); with SK-MEL-28 melanoma it was -53.4% (active). In addition, the growth is -42.3% (active) in the test with SK-MEL-2 melanoma and -19.3% (active) in the test on HL-60(TB) leukemia.
Consider `C[C@H]1[C@H](OC(=O)CCC(=O)N(CCCc2cn(-c3ccc([N+](=O)[O-])cc3)nn2)CCNc2ccnc3cc(Cl)ccc23)O[C@@H]2OC3(C)CC[C@H]4[C@H](C)CC[C@@H]1[C@@]24OO3`, for which the growth in the test with NCI-H226 lung was 61.6%; with HOP-62 NSCLC, 69.4%; in the test on NCI-H460 lung, 53.5%; in the test on A549/ATCC NSCLC it was 52.6%; with DU-145 prostate, 53.8%; in the test with SF-268 CNS, 59.5%. For the same compound, the growth in the test with SF-295 CNS was 46.1%; in the test on SF-539 CNS, 38.1%; in the test on UACC-257 melanoma it was 63.3%; in the test with M14 melanoma, 45.3%; with HCT-15 colon, 15.8%; in the test with HT29 colon, -6.33% (active). The growth was 89.2% with SNB-75 CNS; 67% in the test with SNB-19 CNS; 55.9% with U251 CNS; 17.8% in the test on SK-MEL-5 melanoma; 39% in the test with UACC-62 melanoma; 50.7% with SK-MEL-28 melanoma. Moreover, the values for the growth with SK-MEL-2 melanoma and with HL-60(TB) leukemia were 26.7% and -24.2% (active), respectively.

These data come from PubChem BioAssay (NCI).
